High-throughput results deposited in PubChem BioAssay by National Center for Advancing Translational Sciences (NCATS).
Pf growth 96h: P. falciparum growth inhibition at 96 hours; P. falciparum luciferase reporter growth, 96 h; Potency, µM (doses to about 28.7 µM), for the others: at the top dose activity change, negative = inhibition, most hits filed as inhibitors; 6.9% of 320,000 active; AID 504834; note: % is set by controls: 0 for no effect and ±100 for the full control effect
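Compounds incubated with erythrocytes infected by luciferase-expressing P. falciparum (2% hematocrit, 0.05% parasitemia final) for 96 hours, 37 C in 5% CO2. Growth inhibition scored as decreased luciferase luminescence.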
NS1 inh: influenza NS1 inhibition | AID 2326 | 0.4% of 270,000 active | Potency, µM (doses to about 46.1 µM), without a hit: top-dose activity, positive = more growth; calls by dose curve; note: actives are rising curves; nearly all actives have a fitted effect of over 50% in size
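OD600 was taken as the measure of yeast growth restored by compound in an NS1-expressing S. cerevisiae strain. Cells had been washed out of glucose medium and diluted 1:100 into galactose -URA medium, pH 6.0.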
Pf growth 48h: P. falciparum growth inhibition at 48 hours (one generation); P. falciparum luciferase growth in erythrocytes, 48 h; Potency, µM (titrated, usually from 28.7 µM), inactives show top-dose activity change, negative = inhibition, actives largely listed as inhibitors; 5.9% of 310,000 active; AID 504832; note: % is set by controls: 0 for no effect and ±100 for the full control effect
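Growth was read as firefly luciferase luminescence after a 48 h, 37 C, 5% CO2 exposure of compounds to reporter-bearing P. falciparum cultures (0.1% parasitemia, 2% hematocrit final) in Albumax-supplemented RPMI 1640.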
AMA1 RON2 block: inhibitors of Plasmodium falciparum AMA1-RON2 interaction; AlphaScreen AMA1-biotinylated RON2 peptide binding; Potency, µM (doses to about 58.2 µM), for inactives: at the top dose activity change, negative = inhibition, actives largely listed as inhibitors; 0.2% of 360,000 active;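 note: 0% = vehicle wells and -100% = peptide control; nearly all actives have a fitted effect of over 45% in size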
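AMA1 (3D7) with his tag at 25 nM final met compounds first, then biotinylated RON2 peptide at 25 nM; detection used donor plus acceptor beads, 10 µg/mL apiece, read by AlphaScreen after 30 min at room temperature.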
Sm TGR block: blocks Schistosoma mansoni thioredoxin glutathione reductase | Potency, µM (highest dose often 114 µM), inactives show at the highest dose activity change, negative = inhibition, actives largely listed as inhibitors | AID 485364 | purified TGR, DTNB reduction, TNB absorbance 405 nm | Q962Y6 | 3% of 360,000 active; note: % is set by controls: 0 for no effect and ±100 for the full control effect; nearly all actives have a fitted effect of over 60% in size
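TGR 20 nM + NADPH 100 uM (dispensed conc.), cpd preinc 15 min RT; start with NADPH (500 uM addition) then DTNB (15 mM addition). Kinetic TNB absorbance, 405 nm filter. Four-parameter Hill fit across titration.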
Starred values were filed as active, the others as inactive; ? = inconclusive; . = no result given; ! = not confirmed by another sample; [ ] = another dose, or the depositor's remark. This is a sample that favours compounds with a hit; in the whole collection about 11% have one here. Unless noted, calls come from the whole dose curve; as a rule, active = well fitted curve in the direction sought with a large enough effect; inconclusive = small, poorly fitted or top-dose-only effect, or another doubt; inactive = no such curve, though single readings can be large; an effect the other way counts as inactive or inconclusive. Potency is the fitted concentration of half-maximal effect.

SMILES	Pf growth 96h	NS1 inh	Pf growth 48h	AMA1 RON2 block	Sm TGR block
CC(O)(c1ccccc1)c1nc(-c2ccc(S(C)(=O)=O)cc2)cs1 (stereo not given)	.	.	.	2%	.
Cc1ccc(O)c(-c2cc(-c3cccc(F)c3)n[nH]2)c1	.	-88%	8.3µM*	28%	19%
CCOc1c2ccc(C(=O)NCC34CC5CC(CC(C5)C3)C4)cc2nn1CC	?	11%	-33%	?	4%
CCn1cc([N+](=O)[O-])c(C(=O)N2CCCC2)n1	.	3%	20%	-3%	-32%
COc1cccc(NC(=O)CSc2nc(=O)[nH]c3c2CCCC3)c1	.	.	.	.	-3%
CCOc1ccc(NC(=O)Cn2c(=O)n(CCc3ccccc3)c(=O)c3c4c(sc32)CCCC4)cc1	.	.	.	.	-1%
CCOc1cccc(C2c3c(oc4cc(C)c(C)cc4c3=O)C(=O)N2c2nc(C)c(C)s2)c1 (stereo not given)	.	.	.	.	1%
Cc1cc(-c2ccc(C)c(S(=O)(=O)NCCCN3CCN(c4ccccc4F)CC3)c2)on1	4.7µM*	-19%	?	-5%	9%
Cc1c(C(=O)OCc2ccccc2)[nH]c2c1C(=O)CC(c1ccco1)C2 (stereo not given)	3%	0%	1.5µM*	-21%	?
CCOC(=O)C1=C(C)NC(=O)NC1c1cc2c(cc1Br)OCO2 (stereo not given)	-4%	4%	9.3µM*	3%	-16%
COc1ccc(S(=O)(=O)Nc2cc3c4c(oc3c3ccccc23)CCCC4=O)cc1	9.3µM*	6%	.	8%	-24%
Cc1ccc(CNS(=O)(=O)c2c(C)[nH]c(C)c2C(=O)N2CCCCC2)o1	13µM*	2%	-8%	-4%	45µM*
Cc1ccc(-c2cccc(CN3CCN(C4CCN(C(C)C)CC4)C(CCO)C3)c2)o1 (stereo not given)	35%	-2%	10µM*	2%	?
COc1ccc(NC(=O)Cn2c(-c3ccccc3)cc(C(C)=O)c2C)c(OC)c1	-33%	.	-15%	17%	9%
CC(=O)OCC[n+]1c(C)n(-c2ccccc2)c2ccc(Cl)cc21	0%	.	?	-22%	10%
CCOC(=O)c1sc2nc(C)nc(SC(C)C(=O)N(C)c3ccccc3)c2c1C (stereo not given)	9.3µM*	.	12µM*	-3%	4%
O=C(NC1CCCCC1)C(c1ccc2ncccc2c1)N(Cc1ccc(F)cc1)C(=O)c1ccc2c(c1)OCCO2 (stereo not given)	10µM*	24%	?	1%	7%
Cc1cc(N2CCN(c3ccc(F)cc3)CC2)n2nc(-c3ccc(Cl)cc3)nc2n1	.	.	.	.	8%
O=S(=O)(Nc1ccc2nc(C(F)(F)F)[nH]c2c1)c1ccccc1	18%	5%	12µM*	6%	16%
O=C(NC(=S)Nc1ccc(F)c(Cl)c1)C1CC1	-6%	-18%	-37%	0%	16µM*
CSc1ccccc1C(=O)C1CCCN(C(=O)c2cc(C(C)C)no2)C1 (stereo not given)	-8%	-56%	-1%	-14%	22µM*
COc1ccc(CCCC(=O)NC2CCCCC2)cc1	66%	-7%	22%	-4%	12%
CSc1nnc2c(n1)OC=Nc1ccccc1-2	35%	-7%	6%	-8%	-5%
O=S(=O)(c1ccccc1)N1CCN(C(=S)NCCc2ccccc2)CC1	?	-2%	?	-3%	11%
CC(C)c1ccc(NC(=O)C(c2ccccc2)N(Cc2ccco2)C(=O)CC2NC(=O)NC2=O)cc1 (stereo not given)	?	.	?	-9%	-8%
SMILES	Pf growth 96h	NS1 inh	Pf growth 48h	AMA1 RON2 block	Sm TGR block
COc1ccc(C[C@H]2CN3C(=NC[C@@H]3Cc3ccccc3)N2CCNC(=O)CCC2CCCCC2)cc1	2.9µM*	4%	3.7µM*	-2%	-10%
Cc1ccc(S(=O)(=O)N2CCC(C(=O)Nc3ccccc3N3CCCCC3)CC2)cc1C	?	.	?	9%	11%
Cc1ccc(OC(=O)CSc2nnc(-c3cccs3)o2)cc1C	.	.	.	.	-5%
O=C(O)C1C2C=CC(C2)C1C(=O)NCc1ccco1 (stereo not given)	-13%	3%	-7%[5.75 µM]	-13%	-32%
COc1ccc(NC(=O)c2c(NCc3ccc(C)o3)sc3c2CCC(C)C3)cc1 (stereo not given)	.	.	.	.	10µM*
Clc1nc(-c2ccccc2)c2ccccc2n1	?	8%	8%	16%	-17%
Cc1c(C(=O)N(Cc2ccco2)Cc2cccs2)oc2ccccc12	19%	.	-10%	-5%[11.6 µM]	0%
CCOc1cc(-c2ccc3c(c2)OCO3)cc(=O)c2c(C)oc(C)c12	26%	3%	?	.	35µM*
O=C(Nc1nc(-c2ccc3c(c2)OCCO3)cs1)c1ccc(S(=O)(=O)N2CCCCC2)cc1	?	6%	12µM*	-13%	-6%
O/N=C/c1cccc[n+]1CCCCCC[n+]1ccccc1/C=N/O	?	10%	?	18%	0%
COc1ccc(S(=O)(=O)NNC(=S)NCCc2ccccc2)c(OC)c1	?	-2%	20%	67%	5.6µM*
Cc1ccc(S(=O)(=O)N2CCOC23CCN(S(=O)(=O)c2c(C)cc(C)cc2C)CC3)cc1	4.7µM*	.	?	20%	-6%
CCOC(=O)C1(CCCc2ccccc2)CCN(CCCn2cccn2)CC1	10µM*	1%	?	-1%	6%
COc1ccc(NC(=O)c2nc[nH]c2C(=O)N[C@@H](CC(C)C)C(=O)OC(C)(C)C)cc1	?	-61%	10µM*	127%	-1%
CNC(=S)N(Cc1ccc(OC)cc1)C1CC(=O)N(c2ccc(Cl)cc2)C1=O (stereo not given)	0.93µM*	7%	?	?	0%
Cc1cc(C)c(S(=O)(=O)/N=C2\C=C(Nc3ccc(C(=O)O)cc3)C(=O)c3ccccc32)c(C)c1	18%	-12%	9.3µM*	?	?
COc1ccc2oc(=O)cc(CN3CCN(c4ccccc4F)CC3)c2c1	.	.	.	.	1%
O=C(Nc1cccc(C(=O)N2CCN(c3ccccc3)CC2)c1)c1nsc2ccccc12	.	.	.	.	0%
COc1cccc2sc(N3CCN(C(=O)c4ccc([N+](=O)[O-])o4)CC3)nc12	0.74µM*	.	0.83µM*	-25%	?
CCOc1ccc(S(=O)(=O)N2CCCC(C(=O)NCc3ccncc3)C2)cc1C (stereo not given)	-16%	-3%	6%	11%	8%
CCNc1nc(NC(C)CC)nc(ON=C(C)C)n1 (stereo not given)	13µM*	-3%	1.5µM*	2%	.
C#CCOCCOCCOCCNc1nc(N2CCN(C(=O)[C@H](CCC(=O)O)n3cc(C(N)[C@H](C)CC)nn3)CC2)nc(N2CCN(C(=O)[C@H](Cc3cc4ccccc4[nH]3)n3cc(C(N)[C@H](C)CC)nn3)CC2)n1 (stereo not given in full)	-16%	-4%	-11%	.	?
CC(C)c1ccc(NC(=O)c2cc3c(=O)oc4ccccc4c3s2)cc1	.	.	.	.	-2%
CCC(NC(=O)c1[nH]c(C)c(C(C)=O)c1C)c1ccc(Br)cc1 (stereo not given)	?	-22%	9.3µM*	-5%	-11%
CCOc1ccc2nc(SCC(=O)N(CC(C)C)c3c(N)n(Cc4ccccc4)c(=O)[nH]c3=O)[nH]c2c1	12µM*	.	?	-3%	-9%
CC1(C)CC(=O)C(C=Nc2cccnc2/N=C/C2=C(O)CC(C)(C)CC2=O)=C(O)C1	7%	-7%	18%	35%	22µM*
Cc1cccc(-c2noc(-c3ccc(NCC4CCCO4)c([N+](=O)[O-])c3)n2)c1 (stereo not given)	.	.	.	.	-10%
COC(=O)c1ccc(COC(=O)C2CCN(S(=O)(=O)c3ccc(C)c(C)c3)CC2)o1	44%	.	20%	-26%	0%
